16 compounds from PubChem BioAssay (NCATS) can be followed below.

The target in assay [1] is Cytochrome P450 1A2 (Homo sapiens) (UniProt P05177). The assay is described as follows: p450-cyp1a2 (AID 410; calls by dose curve;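 also: -100% = full effect of reference inhibitor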). The method, boiled down:
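Luminescent demethylation readout: Luciferin-ME (100uM, equal to Km) turned over by 20nM CYP1A2 for 60 min at room temperature after NADPH regeneration addition, following 10 min compound preincubation. Normalization used 57 uM furafylline as full inhibition.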

A short description of assay [2]: NFAT Signaling Pathway (AID 444; active = well fitted curve in either direction with a large enough effect, not every such curve was filed as active;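 also: carbachol stimulus at about its EC50 of 1 µM final; % is scaled to controls: 0 for no effect and ±100 for the full control effect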). As to conditions: Jurkat NFAT-bla M1, carbachol, beta-lactamase ratio, 5 h. The method, boiled down:
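Read-out: CCF4 FRET ratio (460 nm/530 nm) after 1 h RT dye loading, used for %activity and AC50 from titration series. Cells: Jurkat NFAT-β-lactamase/M1 line, treated with compound plus 1 uM carbachol for 5 h, 37 °C.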

Assay [3] in a line: Stat Signaling Pathway (AID 446; active = well fitted curve in either direction with a large enough effect, not every such curve was filed as active;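 also: ME-180 cervical cancer cells given 40 pM IL-6 alongside compound; SIE-controlled beta-lactamase reporter measured as 460/530 nm FRET emission ratio; % is scaled to controls: 0 for no effect and ±100 for the full control effect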). A digest of the protocol:
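FRET read-out (405 nm excitation, 460/530 nm emission) of a beta-lactamase reporter under a STAT-inducible element in ME-180 cervical carcinoma cells. Cells with compound receive 40 pM IL-6 for 5 h. Values are normalised to AC90 stimulation and AC90 JAK-inhibitor controls.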

Assay [4] deals with Glucocorticoid receptor (Homo sapiens) (UniProt P04150). As to the kind of experiment: GR-GFP Redistribution (AID 450;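 active = compounds whose dose series gives a full or clear partial fitted curve of increased nuclear translocation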; also: potency is read from the fitted curve at half-maximal effect). As to conditions: U2OS GR-GFP nuclear translocation, laser cytometry, 2 h.
The target in assay [5] is Mitogen-activated protein kinase 10 (Mus musculus) (UniProt Q61831). As to the kind of experiment: JNK3 AlphaScreen Assay (AID 530; active = well fitted curve in either direction with a large enough effect, not every such curve was filed as active;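 also: kinase came from lysate of stimulated human HepG2 cells; signal reports phosphorylation of biotinylated GST-cJun 1-79 at Ser73 with 10 µM ATP; % is scaled to controls: 0 for no effect and ±100 for the full control effect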). The method, boiled down: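 qHTS titrations with 15 min compound pre-incubation before adding ATP (10 uM final). Read-out: AlphaScreen of Ser73-phosphorylated biotin-GST-cJun using HepG2 lysate JNK3 activated by IL-1β and TNFα.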
Assay [6] addresses 3',5'-cyclic-AMP phosphodiesterase 4B (Homo sapiens) (UniProt Q07343). As to the kind of experiment: qHTS Assay for Inhibitors of PDE-IV (AID 607; active = well fitted activation curve with a large enough effect in the main read-out, with a control signal flat, not every such curve was filed as active; also: % of control where 0% means no effect). The method, boiled down:
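Cell-based read-out of cAMP via a modified cyclic nucleotide-gated channel and membrane potential dye (535/590 nm) in HEK293 cells expressing PDE4 endogenously. Compounds tested up to 22.9 uM final; 100 uM RO 20-1724 reference.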

A short description of assay [7]: qHTS Assay for Lipid Storage Modulators (AID 1519; calls by dose curve). As to conditions: Drosophila S3 cells, BODIPY lipid droplet/cell ratio, laser cytometry, cells loaded with oleic acid. The method, boiled down:
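Cells seeded at 5,000 per well were treated with compounds over a concentration series and loaded with oleic acid (400 uM, as added). Lipid droplet fluorescence (488 nm excitation, 500-530 nm channel) was read by laser-scanning cytometry and normalized to 20 uM Triacsin C.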
For orientation: qHTS replaces the single test concentration by a dilution series.

The target of assay [8] is DNA dC->dU-editing enzyme APOBEC-3G (Homo sapiens) (UniProt Q9HC16). As to the kind of experiment: qHTS for inhibitors of Vif-A3G interactions: Validation (AID 588379). Also: 0% is about no effect. The method, boiled down: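 Yellow fluorescence (Ex 488, Em 500-530) of Vif-coexpressing HeLa A3G-eYFP cells, scanned by Acumen cytometer, reports blocked A3G degradation. Cells plated at 700/well overnight at 37 deg C before compound addition, then a further overnight compound incubation at 37 deg C.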

Assay [9] has as its system Zika virus NS2B-NS3 protease. The assay is described as follows: Primary screen GU AMC qHTS for Zika virus inhibitors (AID 1347154).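 Also: 0% = no-inhibitor control and -100% = no-enzyme control; nearly all actives have a fitted effect of over 70% in size.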 The method, boiled down: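 Fluorogenic AMC-substrate cleavage by noncovalent NS2B-NS3 protease complex (25 nM, pH 8.0 Tris buffer with Tween 20) followed for 15 minutes at room temperature (~20% conversion). Percent inhibition from ex340/em450 signal change, fitted by 4-parameter Hill equation.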

The nature of assay [10]: Primary qHTS for small molecule stabilizers of the endoplasmic reticulum resident proteome: Secreted ER Calcium Modulated Protein (SERCaMP) assay (AID 1508630). Also: % is scaled to controls: 0 for no effect and ±100 for the full control effect. The method, boiled down:
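The SH-SY5Y reporter protocol was run at 3 concentrations up to 38.3 uM (primary) or 11 concentrations (follow-up): 16 h compound, 100 nM thapsigargin for 4 h, then extracellular luciferase luminescence.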

In assay [11] the target is Glucocorticoid receptor (Homo sapiens) (UniProt P04150). The assay is described as follows: GR-EFC Redistribution (AID 451; calls by dose curve; also: potency is read from the fitted curve at half-maximal effect). As to conditions: CHO-K1 GR-EFC translocation, beta-gal luminescence, 2 h. A digest of the protocol:
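Translocation of GR-ED fusion to nuclear EA restores b-gal, read by luminescence after 1 h room-temperature detection. Engineered CHO-K1 biosensor cells, 1,000/well, exposed 2 h at 37 C to titrations up to 46 uM final.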

Assay [12] has as its target Guanine nucleotide-binding protein G(i) subunit alpha-1 (Homo sapiens) (UniProt P63096). As to the kind of experiment: qHTS Assay for Inhibitors of RGS12 GoLoco Motif Activity (Green Fluorophore) (AID 879).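 Also: 0% = labeled peptide with Gαi1 and full inhibition = labeled peptide alone without protein; negative values mean loss of peptide binding seen as reduced polarization.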 A digest of the protocol: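 A drop in FITC polarization marked displacement of the FITC-tagged RGS12 GoLoco peptide (10 nM) from Gαi1 (50 nM). Compounds were incubated 10 min at room temperature in Tris pH 7.5 buffer containing 150 mM NaCl, 0.1 mM GDP and 0.05% NP40; unlabeled peptide titration served as control.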

Assay [13] deals with Muscarinic acetylcholine receptor M1 (Rattus norvegicus) (UniProt P08482). The assay is described as follows: qHTS Assay for Antagonists of Acetylcholine Muscarinic M1 Receptor: Measurement of IP-One Response (AID 944). Also: nearly all actives have a fitted effect of over 75% in size. A digest of the protocol:
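IP1 accumulation measured via TR-FRET between d2-IP1 and Eu-cryptate anti-IP1 antibody after carbachol (200 nM, EC80) stimulation for 30 min; rat M1-transfected CHO cells received compound 10 min before agonist.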

Assay [14] concerns the target Pyruvate kinase (Leishmania mexicana) (UniProt Q27686). As to the kind of experiment: qHTS Validation Assay for Inhibitors of Leishmania Mexicana Pyruvate Kinase (AID 945).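 Also: 0% = DMSO only neutral control wells.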 A digest of the protocol:
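Compounds are tested as eight-point concentration series. Reactions contain 0.2 nM LmPYK E451W, 0.5 mM PEP, 0.1 mM ADP, 7 mM MgCl2 and 50 mM KCl at pH 7.2, run 1 h at room temperature, then read by PKLight luminescence.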

Assay [15] addresses Pyruvate kinase PKM (Homo sapiens) (UniProt P14618). The assay is described as follows: qHTS Assay for Activators of Human Muscle Pyruvate Kinase (AID 954; active = well fitted curve in the direction sought with a large enough effect, not every such curve was filed as active;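 also: 0% = uninhibited enzyme and -100% = no enzyme or full thiadiazolimine inhibition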). The method, boiled down:
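ATP production by PKM2 detected via luciferase luminescence after 1 h room-temperature reaction (0.1 nM enzyme, PEP at Km 0.5 mM, ADP 0.1 mM, pH 7.2 imidazole buffer). Inhibition scaled to no-enzyme control; activation referenced to 0.3 nM enzyme wells.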

The target of assay [16] is Alpha-galactosidase (Coffea arabica) (UniProt Q42656). As to the kind of experiment: Counterscreen for Glucocerebrosidase Inhibitors: qHTS Assay for Coffee Bean alpha-Galactosidase at pH 4.5 (AID 957).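 Also: plate controls were enzyme alone for no effect and no enzyme for full effect.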 The method, boiled down:
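Fluorogenic qHTS at pH 4.5 (citrate buffer with Tween-20): 2 nM enzyme, 80 uM 4-MU-alpha-galactoside substrate, compound titrated 0.7 nM to 77 uM, 20 min room temperature. Glycine/NaOH stop; 4-MU read Ex 365/Em 440; Hill-equation AC50 against no-enzyme and enzyme controls.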
On the technique in general: The purpose of a counterscreen is to sort out artefacts and off-target activity.

Assay [17] deals with Alpha-galactosidase A (Homo sapiens) (UniProt P06280). As to the kind of experiment: Counterscreen for Glucocerebrosidase Inhibitors: qHTS Assay for Human alpha-Galactosidase at pH 4.5 (AID 992). Also: 0% is about no effect. A digest of the protocol:
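Fluorogenic 1536-well qHTS at pH 4.5 (citrate, Tween-20): 2 nM enzyme, 80 uM 4-MU-alpha-galactoside, 20 min room temperature, NaOH/glycine stop. Titration 0.7 nM to 77 uM, data normalized to no-enzyme and full-activity controls, Hill-fitted AC50.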

Assay [18] addresses alpha-glucosidase (Oryza sativa, rice) (UniProt Q653V4). The assay is described as follows: Counterscreen for Glucocerebrosidase Inhibitors: qHTS Assay for Rice alpha-Glucosidase at pH 5.0 (AID 997).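 Also: 0% = full activity with enzyme and -100% = basal without enzyme.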 The method, boiled down: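 Endpoint fluorogenic assay at pH 5.0: compounds (0.7 nM to 77 uM) titrated against 4 nM rice enzyme and 400 uM 4-MU-alpha-glucoside for 20 min at room temperature; NaOH/glycine stop, read ex 365/em 440 nm, Hill-fitted AC50.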

Assay [19] deals with Alpha-galactosidase (Coffea arabica) (UniProt Q42656). The assay is described as follows: Counterscreen for Glucocerebrosidase Inhibitors: qHTS Assay for Coffee Bean alpha-Galactosidase at pH 5.9 (AID 998).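 Also: plate controls were uninhibited enzyme for no effect and no-enzyme basal signal for full effect.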 A digest of the protocol: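 Fluorogenic 4-MU substrate hydrolysis, 80 uM substrate and 2 nM coffee bean alpha-galactosidase, pH 5.9 citrate buffer, 20 min at room temperature, then NaOH/glycine stop. Titration 0.7 nM–77 uM, normalized to no-enzyme and enzyme controls, AC50 via Hill equation.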

Setting [20] is: measured here: cell count channel max response.
Where [21] appears, read: measured here: lipid channel max response.

Values joined by “and” are separate entries in the source; they are usually repeats but may differ in a detail not shown here. Equal entries are not always repeated. Results filed as inconclusive are left out. Active and inactive are the calls of the source. Unless noted, calls follow the shape of the dose curve; as a rule, active = well fitted curve in the direction sought with a large enough effect; inconclusive = small, poorly fitted or top-dose-only effect, or another doubt; inactive = no such curve, though single readings can be large; an effect the other way counts as inactive or inconclusive. Where a SMILES comes first, the peptide text is derived from it. A value given as a limit tells only on which side of the number the result lay.

Chain of 3',5'-cyclic-AMP phosphodiesterase 4B (Homo sapiens) (Q07343 whole entry, looked up): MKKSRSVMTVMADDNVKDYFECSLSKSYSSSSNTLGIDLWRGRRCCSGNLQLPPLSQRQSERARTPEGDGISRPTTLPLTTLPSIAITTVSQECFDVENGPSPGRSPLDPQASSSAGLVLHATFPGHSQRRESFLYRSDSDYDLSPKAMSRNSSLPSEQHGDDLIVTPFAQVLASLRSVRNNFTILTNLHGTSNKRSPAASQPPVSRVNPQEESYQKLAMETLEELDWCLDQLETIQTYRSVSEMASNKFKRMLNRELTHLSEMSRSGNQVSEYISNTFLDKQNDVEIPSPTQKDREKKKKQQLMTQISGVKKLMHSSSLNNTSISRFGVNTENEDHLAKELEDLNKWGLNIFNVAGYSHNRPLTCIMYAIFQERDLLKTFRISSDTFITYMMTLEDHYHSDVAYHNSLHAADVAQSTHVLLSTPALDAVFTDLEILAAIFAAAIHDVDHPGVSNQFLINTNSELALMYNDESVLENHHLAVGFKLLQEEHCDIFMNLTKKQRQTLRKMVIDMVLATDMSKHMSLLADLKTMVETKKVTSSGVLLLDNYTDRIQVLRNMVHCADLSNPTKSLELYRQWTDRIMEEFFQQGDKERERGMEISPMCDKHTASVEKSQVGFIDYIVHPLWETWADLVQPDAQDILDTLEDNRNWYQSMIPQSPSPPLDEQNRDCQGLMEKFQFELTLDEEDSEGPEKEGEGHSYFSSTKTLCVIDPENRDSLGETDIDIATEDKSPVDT
Chain of Glucocorticoid receptor (Homo sapiens) (P04150 whole entry, looked up, the tested form may be a part): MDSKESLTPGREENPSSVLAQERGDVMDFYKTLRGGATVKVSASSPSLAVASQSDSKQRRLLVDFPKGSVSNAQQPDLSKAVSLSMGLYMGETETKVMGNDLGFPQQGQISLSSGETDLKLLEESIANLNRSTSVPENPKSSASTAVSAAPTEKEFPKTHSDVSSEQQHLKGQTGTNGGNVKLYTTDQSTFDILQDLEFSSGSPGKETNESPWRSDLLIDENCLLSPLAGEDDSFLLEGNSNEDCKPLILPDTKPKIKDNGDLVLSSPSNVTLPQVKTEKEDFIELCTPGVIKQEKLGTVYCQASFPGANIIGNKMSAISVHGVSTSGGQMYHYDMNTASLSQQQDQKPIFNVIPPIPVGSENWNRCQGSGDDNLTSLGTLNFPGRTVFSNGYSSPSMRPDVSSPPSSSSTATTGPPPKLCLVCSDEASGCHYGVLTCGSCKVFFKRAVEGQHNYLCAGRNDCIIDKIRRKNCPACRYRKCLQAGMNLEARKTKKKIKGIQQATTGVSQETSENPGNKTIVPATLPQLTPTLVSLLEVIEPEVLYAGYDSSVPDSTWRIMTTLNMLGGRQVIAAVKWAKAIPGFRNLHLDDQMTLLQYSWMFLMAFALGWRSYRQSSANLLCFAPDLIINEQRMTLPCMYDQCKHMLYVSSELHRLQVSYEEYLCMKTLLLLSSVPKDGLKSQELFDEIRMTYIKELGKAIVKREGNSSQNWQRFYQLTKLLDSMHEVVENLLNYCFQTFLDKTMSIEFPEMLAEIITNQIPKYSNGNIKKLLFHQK
Chain of Cytochrome P450 1A2 (Homo sapiens) (P05177 whole entry, looked up): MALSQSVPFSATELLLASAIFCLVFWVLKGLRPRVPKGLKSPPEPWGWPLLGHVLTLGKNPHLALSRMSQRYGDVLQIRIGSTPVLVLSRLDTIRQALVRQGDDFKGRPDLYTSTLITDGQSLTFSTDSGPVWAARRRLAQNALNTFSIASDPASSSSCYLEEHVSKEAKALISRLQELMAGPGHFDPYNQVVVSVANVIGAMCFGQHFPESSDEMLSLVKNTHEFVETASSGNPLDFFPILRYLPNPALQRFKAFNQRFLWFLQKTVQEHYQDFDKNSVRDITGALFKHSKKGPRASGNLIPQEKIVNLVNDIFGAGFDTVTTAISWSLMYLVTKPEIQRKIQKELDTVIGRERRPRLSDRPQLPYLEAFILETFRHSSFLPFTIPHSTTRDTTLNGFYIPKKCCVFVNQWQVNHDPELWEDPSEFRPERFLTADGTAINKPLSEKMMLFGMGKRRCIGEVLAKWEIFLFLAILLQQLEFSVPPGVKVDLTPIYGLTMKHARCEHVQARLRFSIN
Chain of Alpha-galactosidase (Coffea arabica) (Q42656 whole entry, looked up): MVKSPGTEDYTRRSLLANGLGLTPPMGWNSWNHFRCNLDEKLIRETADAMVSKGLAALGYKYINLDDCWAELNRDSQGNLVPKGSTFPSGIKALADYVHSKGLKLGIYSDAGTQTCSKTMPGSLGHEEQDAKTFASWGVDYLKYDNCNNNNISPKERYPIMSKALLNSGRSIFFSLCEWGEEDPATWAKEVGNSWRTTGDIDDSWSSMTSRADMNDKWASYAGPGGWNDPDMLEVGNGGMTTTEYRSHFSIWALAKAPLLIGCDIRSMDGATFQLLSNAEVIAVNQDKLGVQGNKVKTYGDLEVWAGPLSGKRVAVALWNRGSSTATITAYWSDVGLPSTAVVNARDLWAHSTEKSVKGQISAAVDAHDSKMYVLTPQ
Chain of DNA dC->dU-editing enzyme APOBEC-3G (Homo sapiens) (Q9HC16 whole entry, looked up): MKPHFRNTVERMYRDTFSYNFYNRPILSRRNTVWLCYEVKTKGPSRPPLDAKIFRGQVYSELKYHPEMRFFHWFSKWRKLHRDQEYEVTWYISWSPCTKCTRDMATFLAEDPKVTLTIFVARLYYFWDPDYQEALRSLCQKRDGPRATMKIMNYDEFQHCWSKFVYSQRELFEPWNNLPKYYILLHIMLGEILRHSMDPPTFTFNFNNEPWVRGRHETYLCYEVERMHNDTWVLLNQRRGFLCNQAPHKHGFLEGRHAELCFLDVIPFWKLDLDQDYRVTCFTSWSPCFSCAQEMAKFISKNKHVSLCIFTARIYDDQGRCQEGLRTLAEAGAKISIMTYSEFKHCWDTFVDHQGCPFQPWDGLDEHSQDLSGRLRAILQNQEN
Chain of Alpha-galactosidase A (Homo sapiens) (P06280 whole entry, looked up): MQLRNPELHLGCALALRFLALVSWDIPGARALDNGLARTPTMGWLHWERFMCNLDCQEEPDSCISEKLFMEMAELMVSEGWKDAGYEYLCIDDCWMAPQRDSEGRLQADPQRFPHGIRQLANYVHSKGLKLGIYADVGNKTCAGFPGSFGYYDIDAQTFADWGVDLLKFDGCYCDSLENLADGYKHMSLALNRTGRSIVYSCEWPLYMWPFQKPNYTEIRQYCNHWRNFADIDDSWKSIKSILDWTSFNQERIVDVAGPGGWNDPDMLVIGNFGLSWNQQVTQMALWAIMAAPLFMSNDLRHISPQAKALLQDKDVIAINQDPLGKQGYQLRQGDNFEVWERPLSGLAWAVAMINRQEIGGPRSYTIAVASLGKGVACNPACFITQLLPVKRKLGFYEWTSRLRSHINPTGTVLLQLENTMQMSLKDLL
Chain of Pyruvate kinase (Leishmania mexicana) (Q27686 2-499 E452W): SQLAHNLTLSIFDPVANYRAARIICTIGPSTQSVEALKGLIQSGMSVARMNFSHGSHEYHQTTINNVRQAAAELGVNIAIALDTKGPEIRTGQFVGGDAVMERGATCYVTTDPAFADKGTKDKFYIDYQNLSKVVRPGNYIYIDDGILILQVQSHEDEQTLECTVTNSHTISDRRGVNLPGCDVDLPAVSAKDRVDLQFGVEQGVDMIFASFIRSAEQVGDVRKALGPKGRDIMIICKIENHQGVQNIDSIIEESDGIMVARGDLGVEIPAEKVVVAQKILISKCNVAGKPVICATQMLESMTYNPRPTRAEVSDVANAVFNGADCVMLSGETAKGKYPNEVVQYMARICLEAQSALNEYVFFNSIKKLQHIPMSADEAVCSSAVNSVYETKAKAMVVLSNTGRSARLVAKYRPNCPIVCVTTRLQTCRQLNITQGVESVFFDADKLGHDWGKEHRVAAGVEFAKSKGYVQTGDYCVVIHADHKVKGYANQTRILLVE
Chain of Guanine nucleotide-binding protein G(i) subunit alpha-1 (Homo sapiens) (P63096 whole entry, looked up): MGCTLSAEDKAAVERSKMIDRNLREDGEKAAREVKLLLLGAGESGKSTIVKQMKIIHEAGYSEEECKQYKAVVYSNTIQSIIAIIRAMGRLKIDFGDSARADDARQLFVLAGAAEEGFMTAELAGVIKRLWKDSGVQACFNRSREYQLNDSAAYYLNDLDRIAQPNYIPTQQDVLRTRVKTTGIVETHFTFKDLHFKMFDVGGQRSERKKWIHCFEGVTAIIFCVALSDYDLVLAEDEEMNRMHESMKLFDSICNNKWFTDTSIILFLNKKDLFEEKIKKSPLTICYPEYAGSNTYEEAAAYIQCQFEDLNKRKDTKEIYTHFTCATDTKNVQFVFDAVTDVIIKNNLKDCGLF
Chain of Muscarinic acetylcholine receptor M1 (Rattus norvegicus) (P08482 whole entry, looked up): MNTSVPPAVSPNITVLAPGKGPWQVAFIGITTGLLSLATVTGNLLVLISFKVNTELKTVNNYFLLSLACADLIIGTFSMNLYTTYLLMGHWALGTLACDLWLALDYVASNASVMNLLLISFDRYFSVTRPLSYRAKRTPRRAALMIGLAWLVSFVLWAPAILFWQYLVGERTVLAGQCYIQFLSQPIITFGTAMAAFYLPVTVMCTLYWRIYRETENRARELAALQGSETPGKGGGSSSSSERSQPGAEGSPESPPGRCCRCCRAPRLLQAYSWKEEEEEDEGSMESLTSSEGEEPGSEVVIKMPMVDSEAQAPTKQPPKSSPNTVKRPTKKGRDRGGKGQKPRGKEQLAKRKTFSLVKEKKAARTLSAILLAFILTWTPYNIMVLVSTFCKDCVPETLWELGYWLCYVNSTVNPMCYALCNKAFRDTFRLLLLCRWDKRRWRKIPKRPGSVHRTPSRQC

For the compound `NC[C@@H](CC(=O)O)c1ccc(Cl)cc1`, the Potency result in assay [1], in assay [6], in assay [8], in [9] and in [10] was “inactive” in each case. Also, the activity change, negative = inhibition in assay [2] (at 17.2 µM (top of the series)) was -1.76% (inactive); in assay [2] (at 38 µM (top of the series)) it was -6.39% (inactive); in assay [7] (at 25.7 µM (top of the series)), 0.101% (inactive). For the same compound, the outcome in assay [3] and in assay [5] was inactive. Also, the Potency in assay [4] was > 20.6 µM (inactive) and > 46 µM (inactive). Also, the max response in [7] (setting [20]) came to 11.7%; in assay [7] (setting [21]), 10.6%.
`CCCCC/C=C\C/C=C\C/C=C\C=C\[C@H](CCCC(=O)O)OO`: the figures for the activity change, negative = inhibition in [9] and in assay [10] were 7.53% [at 0.59 µM] (inactive) and -17.5% [at 0.478 µM] (inactive), respectively.
As to `CC(N)(COP(=O)(O)Oc1ccccc1)C(=O)O` (centres undefined), the Potency entry in assay [9] and in [10] was “inactive” throughout.
With `NCC(CC(=O)O)c1ccc(Cl)s1` (centres undefined), the Potency result in assay [9] and in [10] was “inactive” each time.
Regarding `CCN1C[C@]2(COC)CC[C@H](OC)[C@@]34C5C[C@@H]6[C@@H](OC)C[C@@]7(OCO[C@@]7([C@@H](O)C23)[C@@H]14)C5[C@H]6OC` (some centres undefined), the Potency entry in [9] and in [10] was “inactive” in each case.
On to `C=CCN1CC[C@@]23c4c5ccc(O)c4O[C@H]2/C(=N\N=C2/CC[C@@]4(O)[C@H]6Cc7ccc(O)c8c7[C@@]4(CCN6CC=C)[C@@H]2O8)CC[C@]3(O)[C@@H]1C5`, for which the activity change, negative = inhibition in [2] (at 38 µM (top of the series)) was -21.2% (inactive); in [7] (at 57.5 µM (top of the series)), 1.28% (inactive). Also, the Potency in [4] and in assay [11] was > 46 µM (inactive) throughout. Further, the compound was called inactive in [5], in assay [12], in [14], in assay [15], in assay [16] and in [17]. Also, the compound was called inactive in assay [18] and in assay [19]. For the same compound, the Potency entry in assay [6], in [13], in assay [8], in assay [9] and in assay [10] was “inactive” each time. Moreover, the max response in assay [7] (setting [20]) is 10.9%; in assay [7] (setting [21]) it was 11.9%.
In the case of `NCCc1cccc(O)c1`, the Potency entry in [9] and in [10] was “inactive” in each case.
On to `NCCCC[C@H](NC(=O)[C@H](Cc1ccccc1)NC(=O)[C@H](CCCN=C(N)N)NC(=O)[C@@H](N)Cc1ccc(O)cc1)C(N)=O`, for which the values for the activity change, negative = inhibition in [9] and in assay [10] were 9.11% [at 6.83 µM] (inactive) and -26.5% [at 3.88 µM] (inactive), respectively.
`c1cncc(C2=NCCC2)c1`: the activity change, negative = inhibition in assay [2] (at 17.2 µM (top of the series)) was -0.876% (inactive); in assay [7] (at 25.7 µM (top of the series)), -0.221% (inactive). For the same compound, the outcome in assay [3] and in assay [5] was inactive. Also, the Potency in assay [4] and in [11] was > 20.6 µM (inactive) in each case. Also, the Potency result in assay [6], in assay [9] and in assay [10] was “inactive” each time. For the same compound, the max response in assay [7] (setting [20]) and in assay [7] (setting [21]) was -18.1% in each case.
As to `Cc1ccc2c(c1)Cc1c(C(=O)NC3CCCCC3)nn(-c3ccc(Cl)cc3Cl)c1-2`, the Potency result in [9] and in assay [10] was “inactive” throughout.
With `C[C@H](NC(=O)[C@@H](N)Cc1ccc(O)cc1)C(=O)N[C@@H](Cc1ccccc1)C(=O)NCC(=O)N[C@@H](Cc1ccc(O)cc1)C(=O)N1CCC[C@H]1C(=O)N[C@@H](CO)C(N)=O`, the activity change, negative = inhibition was 8.07% [at 6.83 µM] (inactive) in assay [9] and -16.9% [at 3.88 µM] (inactive) in [10].
With `NC1(c2ccccc2Cl)CCCCC1=O` (centres undefined), the Potency entry in assay [9] and in assay [10] was “inactive” in each case.
As to `O=C(O)C1CN(CP(=O)(O)O)CCN1` (centres undefined), the Potency entry in assay [9] and in assay [10] was “inactive” in each case.
Regarding `O=C(O)/C=C/CO`, the Potency result in assay [9] and in assay [10] was “inactive” each time.
In the case of `CN(CC(=O)N[C@H](CO)Cc1ccccc1)C(=O)[C@H](CCS(C)=O)NC(=O)[C@@H](N)Cc1ccc(O)cc1` (some centres undefined) (HELM PEPTIDE1{Y.[CS(=O)CC[C@H](N[*:1])C(=O)[*:2]].[Sar].[OC[C@H](Cc1ccccc1)N[*:1]]}$$$$V2.0), the figures for the activity change, negative = inhibition in assay [9] and in assay [10] were 16.9% [at 6.83 µM] (inactive) and -13.2% [at 3.88 µM] (inactive), respectively.
As to `CC(=O)C1CCC2C3CCC4CC(C)(O)CCC4(C)C3CCC12C` (centres undefined), the Potency result in assay [9] and in [10] was “inactive” each time.
